Here are results for 10 compounds from PubChem BioAssay (NCI).

A short description of experiment [1]: NCI Yeast Anticancer Drug Screen. Data for the rad50 strain (AID 155).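 Further: 0% = growth of vehicle-only cultures of the same strain.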 The following applies: S. cerevisiae rad50 strain growth inhibition, active compounds read high. A digest of the protocol:
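Vehicle-treated cultures provide the reference for the growth inhibition reported for compound-exposed, repair-deficient yeast.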

Experiment [2] in a line: NCI Yeast Anticancer Drug Screen. Data for the mec2-1 strain (AID 157). Conditions: S. cerevisiae mec2-1 strain, active compounds read high. A digest of the protocol: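 Using mec2-1 yeast: add compound, measure growth, express inhibition versus vehicle-treated cultures.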
Experiment [3] is described as follows: NCI Yeast Anticancer Drug Screen. Data for the sgs1 mgt1 strain (AID 161).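 Further: 0% = growth of cultures given vehicle only.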 Conditions: S. cerevisiae sgs1 mgt1 strain, active compounds read high. The method, boiled down: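 Percent growth inhibition was derived by comparing compound-exposed mutant yeast with vehicle-exposed cultures. The strain carries alterations in DNA damage repair.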
Experiment [4] can be described thus: NCI Yeast Anticancer Drug Screen. Data for the cln2 rad14 strain (AID 165).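 Further: 0% = growth equal to vehicle treated cultures.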 Conditions: S. cerevisiae cln2 rad14 strain, active compounds read high. The method, boiled down:
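Yeast strain cln2 rad14, bearing defects in cell cycle control and DNA repair, serves as the test system; values reflect growth inhibition compared with vehicle.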

A short description of experiment [5]: NCI Yeast Anticancer Drug Screen. Data for the bub3 strain (AID 167). The following applies: S. cerevisiae bub3 mutant strain, active compounds read high. The method, boiled down: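 Mutant yeast screening strain plus compound; vehicle-treated cultures serve as the 0% inhibition reference.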
The nature of experiment [6]: NCI Yeast Anticancer Drug Screen. Data for the mlh1 rad18 strain (AID 175). The following applies: S. cerevisiae mlh1 rad18 strain growth inhibition, active compounds read high. A digest of the protocol: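 Steps: expose repair-defective yeast to compound; measure growth; express inhibition against vehicle-treated controls.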
[7] abbreviates: at 5.0 µM (retest, dose inferred, filed as 0.5).
Setting [8] is: at 50.0 µM (retest, dose inferred, filed as 5.0).

About 79,000 compounds went through this panel and 15% of them were active in at least one assay; those are over-represented in the sample as a whole. Values without a mark were called inactive. Calls of active or inactive are those of the source. No stated cut-off is given here; in the data, active means growth inhibition above about 70%; inactive means the rest.

With `COc1cc2c(oc(=O)c3cc(C)cc(OC)c32)c2c(C3OC(C)C(O)C(C)(O)C3O)ccc(O)c12` (stereo not given), the growth inhibition in experiment [1] (setting [7]) is 80% (active); in experiment [1] (setting [8]), 96% (active); in experiment [1] (at 50.0 µM), 90.2% (active); in experiment [2] (setting [7]), 72% (active); in experiment [2] (setting [8]), 97% (active); in experiment [2] (at 50.0 µM), 89.3% (active). In addition, the growth inhibition in experiment [3] (setting [7]) was 79% (active); in experiment [3] (setting [8]) it was 96% (active); in experiment [3] (at 50.0 µM) it was 90.4% (active); in experiment [4] (setting [7]), 75% (active); in experiment [4] (setting [8]), 94% (active); in experiment [4] (at 50.0 µM), 90% (active). In addition, the growth inhibition is 83% (active) in experiment [5] (setting [7]); 97% (active) in experiment [5] (setting [8]); 89.8% (active) in experiment [5] (at 50.0 µM); 90% (active) in experiment [6] (setting [7]); 96% (active) in experiment [6] (setting [8]); 88.8% (active) in experiment [6] (at 50.0 µM).

With `CSc1nc(SC)c2cn(Cc3ccccc3)nc2n1`, the growth inhibition in experiment [1] (setting [7]) is -2%; in experiment [1] (setting [8]), 94% (active); in experiment [1] (at 50.0 µM), 55.5%; in experiment [2] (setting [7]), -3%; in experiment [2] (setting [8]) it was 95% (active); in experiment [2] (at 50.0 µM) it was 52.1%. The growth inhibition in experiment [3] (setting [7]) is -5%; in experiment [3] (setting [8]), 97% (active); in experiment [3] (at 50.0 µM), 80.7% (active); in experiment [4] (setting [7]), -8%; in experiment [4] (setting [8]), 85% (active); in experiment [4] (at 50.0 µM), 26.2%. The growth inhibition in experiment [5] (setting [7]) is 4%; in experiment [5] (setting [8]) it was 92% (active); in experiment [5] (at 50.0 µM), 42.8%; in experiment [6] (setting [7]), -2%; in experiment [6] (setting [8]) it was 95% (active); in experiment [6] (at 50.0 µM) it was 63.8%.

For `CC1=CC(=N/O)/C=CC/1=C(\C#N)c1ccccc1`, the growth inhibition in experiment [1] (setting [7]) is -14%; in experiment [1] (setting [8]) it was 99% (active); in experiment [1] (at 50.0 µM), 99.2% (active); in experiment [2] (setting [7]), -11%; in experiment [2] (setting [8]), 99% (active); in experiment [2] (at 50.0 µM), 99.4% (active). Besides, the growth inhibition in experiment [3] (setting [7]) is -6%; in experiment [3] (setting [8]), 99% (active); in experiment [3] (at 50.0 µM), 99.4% (active); in experiment [4] (setting [7]), -47%; in experiment [4] (setting [8]), 99% (active); in experiment [4] (at 50.0 µM) it was 99.3% (active). In addition, the growth inhibition in experiment [5] (setting [7]) is -17%; in experiment [5] (setting [8]) it was 99% (active); in experiment [5] (at 50.0 µM) it was 99.4% (active); in experiment [6] (setting [7]), -20%; in experiment [6] (setting [8]), 100% (active); in experiment [6] (at 50.0 µM) it was 98.7% (active).

As to `COc1ccc(/C=C/c2ccnnc2)c(OC)c1OC`, the growth inhibition is -7% in experiment [1] (setting [7]); 6% in experiment [1] (setting [8]); 53.2% in experiment [1] (at 50.0 µM); -3% in experiment [2] (setting [7]); 8% in experiment [2] (setting [8]); 79.5% (active) in experiment [2] (at 50.0 µM). The growth inhibition in experiment [3] (setting [7]) is -6%; in experiment [3] (setting [8]), 5%; in experiment [3] (at 50.0 µM), 28.6%; in experiment [4] (setting [7]) it was -4%; in experiment [4] (setting [8]), 39%; in experiment [4] (at 50.0 µM), 52.8%. The growth inhibition in experiment [5] (setting [7]) was -5%; in experiment [5] (setting [8]), 15%; in experiment [5] (at 50.0 µM) it was 39.3%; in experiment [6] (setting [7]), -6%; in experiment [6] (setting [8]), 2%; in experiment [6] (at 50.0 µM), 93.7% (active).

As to `CC(C)C1/C(=N/O)CC(c2ccccc2)N(N=O)C1c1ccccc1` (stereo not given), the growth inhibition in experiment [1] (setting [7]) was 10%; in experiment [1] (setting [8]) it was 97% (active); in experiment [1] (at 50.0 µM) it was 82.3% (active); in experiment [2] (setting [7]) it was -13%; in experiment [2] (setting [8]), 98% (active); in experiment [2] (at 50.0 µM), 93% (active). Besides, the growth inhibition in experiment [3] (setting [7]) is 3%; in experiment [3] (setting [8]) it was 98% (active); in experiment [3] (at 50.0 µM) it was 90.7% (active); in experiment [4] (setting [7]) it was 15%; in experiment [4] (setting [8]), 96% (active); in experiment [4] (at 50.0 µM), 87.7% (active). The growth inhibition is 4% in experiment [5] (setting [7]); 98% (active) in experiment [5] (setting [8]); 88% (active) in experiment [5] (at 50.0 µM); -6% in experiment [6] (setting [7]); 98% (active) in experiment [6] (setting [8]); 90.3% (active) in experiment [6] (at 50.0 µM).

Turning to `OCC1CCc2[nH]c3ccccc3c2C1` (stereo not given), the growth inhibition is -159% in experiment [1] (setting [7]); -160% in experiment [1] (setting [8]); -7.95% in experiment [1] (at 50.0 µM); -53% in experiment [2] (setting [7]); -59% in experiment [2] (setting [8]); -6.55% in experiment [2] (at 50.0 µM). For the same compound, the growth inhibition was -67% in experiment [3] (setting [7]); -68% in experiment [3] (setting [8]); -4.2% in experiment [3] (at 50.0 µM); -56% in experiment [4] (setting [7]); -76% in experiment [4] (setting [8]); 30.9% in experiment [4] (at 50.0 µM). In addition, the growth inhibition in experiment [5] (setting [7]) was -65%; in experiment [5] (setting [8]), -58%; in experiment [5] (at 50.0 µM), 12%; in experiment [6] (setting [7]), -128%; in experiment [6] (setting [8]), -123%; in experiment [6] (at 50.0 µM), 3.5%.

Regarding `[N-]=[N+]=Nc1c(C=O)c(=O)n(-c2ccccc2)c2ccccc12`, the growth inhibition in experiment [1] (setting [7]) is 8%; in experiment [1] (setting [8]) it was 57%; in experiment [1] (at 50.0 µM), 67.2%; in experiment [2] (setting [7]), -1%; in experiment [2] (setting [8]), 60%; in experiment [2] (at 50.0 µM) it was 80.4% (active). The growth inhibition in experiment [3] (setting [7]) was -5%; in experiment [3] (setting [8]) it was 47%; in experiment [3] (at 50.0 µM), 79% (active); in experiment [4] (setting [7]), 0%; in experiment [4] (setting [8]), 29%; in experiment [4] (at 50.0 µM), 63.5%. Moreover, the growth inhibition in experiment [5] (setting [7]) is -23%; in experiment [5] (setting [8]), 26%; in experiment [5] (at 50.0 µM) it was 63.6%; in experiment [6] (setting [7]) it was 6%; in experiment [6] (setting [8]), 67%; in experiment [6] (at 50.0 µM), 68.7%.

Consider `Cc1[nH]c2ccccc2c1-c1ccccc1`, for which the growth inhibition in experiment [1] (setting [7]) was -126%; in experiment [1] (setting [8]), 98% (active); in experiment [1] (at 50.0 µM) it was 99.5% (active); in experiment [2] (setting [7]), -48%; in experiment [2] (setting [8]) it was 99% (active); in experiment [2] (at 50.0 µM), 99.6% (active). Besides, the growth inhibition is -65% in experiment [3] (setting [7]); 98% (active) in experiment [3] (setting [8]); 99.5% (active) in experiment [3] (at 50.0 µM); -53% in experiment [4] (setting [7]); 99% (active) in experiment [4] (setting [8]); 99% (active) in experiment [4] (at 50.0 µM). Also, the growth inhibition in experiment [5] (setting [7]) is -62%; in experiment [5] (setting [8]) it was 98% (active); in experiment [5] (at 50.0 µM), 99.4% (active); in experiment [6] (setting [7]), -122%; in experiment [6] (setting [8]) it was 98% (active); in experiment [6] (at 50.0 µM), 99.5% (active).

With `CC(C)OC(=O)c1ccccc1C(=C1C=C(Br)C(=O)C(Br)=C1)c1cc(Br)c(O)c(Br)c1`, the growth inhibition in experiment [1] (setting [7]) is 85% (active); in experiment [1] (setting [8]), 95% (active); in experiment [1] (at 50.0 µM), 90.7% (active); in experiment [2] (setting [7]), 88% (active); in experiment [2] (setting [8]), 98% (active); in experiment [2] (at 50.0 µM), 91.9% (active). The growth inhibition is 70% (active) in experiment [3] (setting [7]); 95% (active) in experiment [3] (setting [8]); 90.9% (active) in experiment [3] (at 50.0 µM); 96% (active) in experiment [4] (setting [7]); 97% (active) in experiment [4] (setting [8]); 88.2% (active) in experiment [4] (at 50.0 µM). The growth inhibition in experiment [5] (setting [7]) is 94% (active); in experiment [5] (setting [8]), 97% (active); in experiment [5] (at 50.0 µM), 91% (active); in experiment [6] (setting [7]), 96% (active); in experiment [6] (setting [8]), 96% (active); in experiment [6] (at 50.0 µM) it was 90.5% (active).

In the case of `Cn1c(CN(Cc2nc3ccccc3n2C)Cc2nc3ccccc3n2C)nc2ccccc21`, the growth inhibition is 7% in experiment [1] (setting [7]); 73% (active) in experiment [1] (setting [8]); 76.7% (active) in experiment [1] (at 50.0 µM); 2% in experiment [2] (setting [7]); 85% (active) in experiment [2] (setting [8]); 87.9% (active) in experiment [2] (at 50.0 µM). Moreover, the growth inhibition was 3% in experiment [3] (setting [7]); 72% (active) in experiment [3] (setting [8]); 69.7% in experiment [3] (at 50.0 µM); 3% in experiment [4] (setting [7]); 89% (active) in experiment [4] (setting [8]); 68.8% in experiment [4] (at 50.0 µM). The growth inhibition in experiment [5] (setting [7]) is 4%; in experiment [5] (setting [8]), 47%; in experiment [5] (at 50.0 µM) it was 56.2%; in experiment [6] (setting [7]), 3%; in experiment [6] (setting [8]) it was 80% (active); in experiment [6] (at 50.0 µM) it was 56%.
